From PubChem
FLuc counter = inhibits or activates purified firefly luciferase, miR-21 counter-screen; P08659; purified FLuc, Km substrates, luminescence inhibition; Potency, µM (doses to about 57.5 µM), without a hit: at the top dose activity change, negative = inhibition, most hits filed as inhibitors; 6.9% of 360,000 active; AID 588342;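 also: plate controls were vehicle for no effect and reference inhibitor for full effect; nearly all actives have a fitted effect of over 55% in size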
Target sequence (P08659 whole entry, looked up): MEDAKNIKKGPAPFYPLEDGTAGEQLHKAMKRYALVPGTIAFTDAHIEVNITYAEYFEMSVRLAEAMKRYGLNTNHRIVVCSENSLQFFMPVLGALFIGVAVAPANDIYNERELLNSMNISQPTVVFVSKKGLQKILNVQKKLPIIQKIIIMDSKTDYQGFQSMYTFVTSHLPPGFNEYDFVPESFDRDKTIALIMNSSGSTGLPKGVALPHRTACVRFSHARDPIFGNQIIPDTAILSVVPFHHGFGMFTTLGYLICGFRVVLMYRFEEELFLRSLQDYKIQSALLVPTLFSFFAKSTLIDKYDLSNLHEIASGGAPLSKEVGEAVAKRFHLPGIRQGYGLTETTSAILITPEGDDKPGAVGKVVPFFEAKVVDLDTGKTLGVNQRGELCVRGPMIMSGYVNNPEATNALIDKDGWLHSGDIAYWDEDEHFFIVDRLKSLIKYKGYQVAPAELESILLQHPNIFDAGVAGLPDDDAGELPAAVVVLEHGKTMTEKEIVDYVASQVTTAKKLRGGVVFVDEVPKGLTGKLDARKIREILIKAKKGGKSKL
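Biochemical qHTS of compounds, final roughly 60 µM downward over six points, against 10 nM purified firefly luciferase using Km concentrations of substrates (10 uM D-luciferin, 10 uM ATP) in Tris acetate pH 7.5 buffer; luminescence output.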
SMN2 splice enh = increases expression of the SMN2 splice variant; HEK293 SMN2-luciferase splicing reporter, luminescence, 30-36 h; 2.8% of 210,000 active; Potency, µM (top dose mostly 46.1 µM), for inactives: at the top dose activity change, positive = activation, usual class: activators; also: % of control where 0% means no effect; nearly all actives have a fitted effect of over 55% in size
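qHTS luciferase splicing reporter: luminescence rises when SMN2 exon 7 is included in transfected HEK293 cells. Compound exposure lasted 30-36 h at 37C, with 4.5 mM final sodium butyrate as control, followed by a ONE-Glo read.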
ELG1 genotox = induces genotoxicity in HEK293T cells with luciferase-tagged ELG1; HEK293T ELG1-luciferase reporter, luminescence, 16 h; AID 504466; 1.3% of 330,000 active; Potency, µM (series often up to 46 µM), inactives show top-dose activity change, positive = activation, most hits filed as activators; also: % of control where 0% means no effect; nearly all actives have a fitted effect of over 60% in size
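HEK293T cells expressing luciferase-tagged ELG1 were exposed to compound or DMSO vehicle for 16 hr at 37 °C and 5% CO2. Luciferase activity was then measured with ONE-Glo after 30 min at room temperature.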
Rab9 promoter act = activators of Rab9 promoter | Potency, µM (highest dose often 9.22 µM), without a hit: at the highest dose activation, negative = inhibition, usual class: activators | 2.8% of 320,000 active | Huh7 Rab9 promoter-luciferase reporter, luminescence, 24 h; also: % of control where 0% means no effect; nearly all actives have a fitted effect of over 60% in size
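Luminescence read-out: Huh7 cells stably expressing Rab9-luciferase, treated 24 h with compound at 37 °C, then lysed with luciferase reagent for 10 min at ambient before reading.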
p53 reactivator = restores transcriptional activity of mutant p53. Potency, µM (top dose mostly 92.2 µM), for inactives: top-dose activity change, positive = activation, most hits filed as activators. 0.063% of 320,000 active. H1299 p53-A138V BP100-luciferase reporter, luminescence, 24 h; also: % of control where 0% means no effect; nearly all actives have a fitted effect of over 45% in size
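p53-null H1299 cells stably carrying temperature-sensitive p53-A138V and a BP100-luciferase reporter were pinned with compounds (4-point, 1:5 series) and held 24 hrs at 37 deg C. Luminescence was read 10 min after detection reagent.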
NPC1 prom act = activators of NPC1 promoter; 2.4% of 320,000 active; AID 485313; Potency, µM (top dose mostly 9.22 µM), for the others: top-dose activation, hits mostly activators; Huh7 NPC1 promoter luciferase reporter, 24 h; also: % of control where 0% means no effect; nearly all actives have a fitted effect of over 60% in size
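Luminescence from an NPC1 promoter-driven luciferase reporter in stably transfected Huh7 cells was measured after 24 h compound treatment at 37 °C, followed by 10 min ambient incubation with luciferase detection reagent.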
An asterisk follows results filed as active; ? = inconclusive; . = not tested or not shown; [ ] = remark or other dose. In the library only some 7.4% were active in any assay of this set; here they are far more common. Calls follow the shape of the dose curve; as a rule, active = well fitted curve in the direction sought with a large enough effect; inconclusive = small, poorly fitted or top-dose-only effect, or another doubt; inactive = no such curve, though single readings can be large; an effect the other way counts as inactive or inconclusive. Potency is read from the fitted curve at half-maximal effect.

SMILES | FLuc counter | SMN2 splice enh | ELG1 genotox | Rab9 promoter act | p53 reactivator | NPC1 prom act
Cc1cc(N/N=C/c2ccccc2Br)nc2ccccc12 | 12µM* | 86% | 12% | 22% | ? | 18%
COc1ccccc1CNC(=O)c1ccc(N2CCCC2)c(NC(=O)NCCC(C)C)c1 | -2% | . | . | . | . | .
COc1ccccc1NC(=O)CCCOc1cc(=O)n(C)c2ccccc12 | 2% | ? | . | . | . | .
CCCOc1cccc(-c2cc(C(=O)N/N=C/c3ccccn3)c3ccccc3n2)c1 | 3.8µM* | . | ? | -13% | ? | -2%
CC1CN(C(=O)COC(=O)Cc2c(F)cccc2Cl)CC(C)O1 (stereo not given) | -3% | . | -3% | -3% | 10% | -1%
COc1cccc2cc(-c3cn4c(n3)sc3cc(F)ccc34)c(=O)oc12 | 2.4µM* | . | . | . | . | .
COc1ccc(NC(=O)CCNC(=O)c2ccc([N+](=O)[O-])cc2)cc1S(=O)(=O)N1CCCCC1 | 2% | . | -6% | 0% | -5% | 6%
COc1ccc(N2CCN(c3ncnc4c3cnn4-c3ccc(F)cc3)CC2)cc1 | 1% | . | . | . | . | .
CC(=O)Nc1ccc(C2=NN(c3ccccc3)C(c3ccccc3)C2)cc1 (stereo not given) | -13% | . | 11% | 9% | 2% | 15%
Cc1cc(NC(=O)CCn2c(=O)c3cccn3c3cccnc32)ccc1Br | 3% | . | . | . | . | .
COc1ccc(/C=N/NC(=O)c2ccc3nc[nH]c3c2)c(OC)c1 | 17µM* | . | -1% | -2% | 2% | -11%
Cc1nc2ccc(S(=O)(=O)CCC(=O)Nc3ccc(C(C)C)cc3)cc2s1 | -8% | . | . | . | . | .
CCOC(=O)c1ccc(NS(=O)(=O)c2ccc3c(c2)OCCO3)cc1 | -15% | -55% | . | . | . | .
Cc1ccc(NC(=O)COC(=O)CCc2ccccc2)c(Cl)c1 | 17µM* | . | 8% | -2% | 5% | -1%
CCCCNc1c(-c2cccc(-c3ccc(OC)cc3)c2)nc2cc(C)ccn12 | . | . | -8% | . | 19% | .
O=C(Nc1ncc(Cc2ccccc2)s1)C1COc2ccccc2O1 (stereo not given) | 3µM* | 10µM* | 12% | 2.8µM* | 8% | 1.6µM*
NS(=O)(=O)c1cc2c(cc1C(F)(F)F)N[C@H](Cc1ccccc1)NS2(=O)=O | . | -3%[20.6 µM] | . | . | . | .
O=C(Nc1nc2cc3c(cc2s1)OCO3)C1CCCCC1 | 4.8µM* | . | ? | 1.3µM* | ? | 1.8µM*
Cc1csc2nc(CCNS(=O)(=O)c3ccccc3)cn12 | -1% | . | . | . | . | .
Cc1ccc(/C=C/C(=O)Nc2ccc(S(=O)(=O)Nc3cc(C)nc(C)n3)cc2)cc1 | 11µM* | . | 1% | -1% | -2% | 3%
COc1ccc(-c2cc(C)nc3c(-c4ccccc4)cnn23)cc1 | 0.67µM* | ? | 0.65µM* | 0.56µM* | -4% | 0.5µM*
Cc1cccc(NC(=O)c2c(C)nc3ccccn23)c1 | ? | ? | 4% | ? | 17% | 22%
CC1CCN(c2cc3c(cc2F)c(=O)c(S(=O)(=O)c2ccc(Cl)cc2)cn3C)CC1 | -5% | . | . | . | . | .
Cc1ccc2[nH]c3c(NCc4ccccc4)ncnc3c2c1 | 24µM* | . | -1% | 2% | 0% | 11%
Nc1ccc2oc3ccc(N)cc3c(=O)c2c1 | 24µM* | ? | ? | 4µM* | 12% | 2.5µM*
O=C(O)CSc1ncccc1[N+](=O)[O-] | . | 1%[9.22 µM] | . | . | . | .
Cc1ccc(C2=Nc3ccccc3N=C(C(Cl)Cl)C2)cc1 | 9.5µM* | -67% | ? | 3.2µM* | ? | 3.2µM*
O=C(/C=C/c1cccc([N+](=O)[O-])c1)Nc1cccc(NC(=O)c2ccco2)c1 | 19µM* | -1% | -5% | 7% | 5% | 2%
Cc1ccnc(N2C(=O)c3ccccc3C2Nc2cccc(C)c2C)c1 (stereo not given) | 3% | 9% | 1% | -4% | 8% | -3%
